Experimental data as given in PubChem BioAssay (NCATS).
Some of the results follow. Results filed as inconclusive are left out. Unmarked numbers belong to inactive results. Active and inactive are the calls of the source. The call rests on the fitted dose curve; in most records, active means well fitted cell-killing curve with a large enough effect; inconclusive means small, poorly fitted or top-dose-only effect, or effect the other way; inactive means flat fitted curve, though single readings scatter.

Assay: qHTS screen for small molecules that inhibit ELG1-dependent DNA repair: Hit Confirmation with MMS Viability (AID 624251); further: nearly all actives have a fitted effect of over 60% in size
Details: Cell viability with MMS; series mostly up to 46.1 µM; activity change, negative = viability loss: at the top concentration
Text: Cancer cells divide rapidly compared to normal cells in the body. During cell division, cancer cells need to duplicate their genome by DNA replication. The failure of genome duplication leads to cancer cells' death. Therefore, inhibitors of DNA replication could specifically kill cancer cells. Based on this concept, many chemotherapeutic agents were developed and have been used to treat cancer patients. However, there are a limited number of agents available in the clinical setting, and some of those that do exist have low efficacy and severe side effects. Therefore, if we can find the compounds that effectively block DNA replication either by directly damaging DNA or by inhibiting other cellular mechanisms, the options for cancer treatment will be broadened. With this in mind, we developed a quantitative high-throughput ELG1-luciferase reporter gene assay. Small molecules that specifically block ELG1 function in response to DNA damage can be identified by monitoring the suppression of luciferase activity. Since ELG1 defines a pathway for repairing DNA damage, agents blocking ELG1 function can be used to sensitize cancer cells to chemotherapeutic agents whose mechanism of action involves the induction of DNA damage.
NIH Molecular Libraries Probe Production Network [MLPCN]
NIH Chemical Genomics Center [NCGC]
Assay Provider: Kyungjae Myung, NHGRI, NIH
ELG1-luc HEK293T cells will be seeded in 1536-well plates at a density of 2,000 cells/well. Approximately 5 hours after plating, compounds will be added to the plate by pin tool transfer and MMS will be added by FRD dispenser (final concentration of MMS = 10 µM). 16 hours following the addition of the compounds, cell viability will be measured using Cell Titer Glo.
On the % scale 0 is the no-effect control and ±100 the full control effect; potency means the concentration at half of the fitted maximal effect.

Q: For `COc1ccc(CNc2ncnc3ccccc23)cc1`, which Potency is on record?
A: The Potency was 2.23 µM (active).

Q: With `COc1ccc(NC(C)=O)cc1NC(=O)CN1CCN(C2c3ccccc3-c3ccccc32)CC1` as the molecule, how does the “activity change, negative = viability loss” value read?
A: The value was 2.19%.

Q: With `NC(=O)c1sc2nc3c(c(-c4ccccc4)c2c1N)CCC3` as the molecule, how does the “activity change, negative = viability loss” value read?
A: The value was 13.6%.

Q: For `COc1ccc(-c2nn(-c3ccccc3)cc2/C=C\C(=O)N2CCOCC2)cc1[N+](=O)[O-]`, which “activity change, negative = viability loss” value is on record?
A: The value was 10.3%.

Q: With `Nc1nnc(SCC(=O)Nc2ccc3nc(SCC(=O)Nc4ccccc4)sc3c2)s1` as the molecule, how does the Potency read?
A: Its Potency is 5.6 µM (active).

Q: With `COc1ccc(NS(=O)(=O)c2ccc(Oc3c(C#N)cccc3C#N)cc2)cc1` as the molecule, how does the Potency read?
A: Its Potency is 4.45 µM (active).

Q: Which “activity change, negative = viability loss” value does the source give for `Cc1ccccc1NC(=O)CSc1nc2ccc(Nc3nc(N4CCOCC4)nc(N4CCOCC4)n3)cc2s1` here?
A: The value was -2.12%.

Q: For `CCc1ccc(N(CC)c2ncnc3nc[nH]c23)cc1`, which “activity change, negative = viability loss” value is on record?
A: The value was -7.51%.

Q: For `O=C(C1CCCN(S(=O)(=O)c2ccccc2)C1)N1CCN(c2ccc(F)cc2)CC1` (stereo unspecified), which Potency is on record?
A: Its Potency is 3.97 µM (active).

Q: Which Potency does the source give for `Cc1cc2oc(=O)cc(CN3CCN(S(=O)(=O)c4cccs4)CC3)c2cc1C(C)C` here?
A: Its Potency is 22.3 µM (active).

Q: With `OCCCNc1nccc(-c2cc(Nc3cccc(Cl)c3)ncn2)n1` as the molecule, how does the Potency read?
A: Its Potency is 2.5 µM (active).

Q: With `COc1ccc(CSc2nc(N3CCOCC3)c3c(c2C#N)CC(C)(C)OC3)cc1` as the molecule, how does the “activity change, negative = viability loss” value read?
A: Its value is 13.9%.

Q: Which “activity change, negative = viability loss” value does the source give for `CCOC(=O)c1cccc(NC(=O)C2CCN(c3ncnc4c3nc3n4CCCCC3)CC2)c1` here?
A: The value was -16.4%.

Q: For `Cc1ccc(N(Cc2ccc(C(=O)Nc3ccccc3C(=O)NCc3ccco3)cc2)S(C)(=O)=O)cc1C`, which “activity change, negative = viability loss” value is on record?
A: The value was -6.33%.

Q: With `CC(=O)c1c(C)n(-c2ccc(C)cc2)c2ccc(O)cc12` as the molecule, how does the “activity change, negative = viability loss” value read?
A: The value was 7.12%.

Q: For `COc1ccccc1C(=O)Nc1ccc(C)c(S(=O)(=O)N2CCCCC2)c1`, which “activity change, negative = viability loss” value is on record?
A: Its value is -23.1%.

Q: With `CN(C)c1ccnc2sc3c(=O)n(Cc4ccccc4)cnc3c12` as the molecule, how does the “activity change, negative = viability loss” value read?
A: Its value is 2.47%.

Q: Which “activity change, negative = viability loss” value does the source give for `CS(=O)(=O)c1ccc2nc(NC(=O)C3CCCCC3)sc2c1` here?
A: Its value is -2.61%.

Q: For `CC12CCC(C(=O)N3CCN(c4ncccn4)CC3)(c3nc4ccccc4nc31)C2(C)C` (stereo unspecified), which “activity change, negative = viability loss” value is on record?
A: The value was -11.1%.

Q: With `COc1ccc(NC(=O)c2sc3nc(C)nc(N4CCN(c5ccccn5)CC4)c3c2C)c(OC)c1` as the molecule, how does the “activity change, negative = viability loss” value read?
A: The value was -3.03%.

Q: With `CC(C)(CNC(=O)c1ccc(Cl)c(S(=O)(=O)N2CCc3ccccc3C2)c1)N1CCOCC1` as the molecule, how does the Potency read?
A: The Potency was 1.99 µM (active).

Q: For `COc1ccc(S(=O)(=O)Nc2ccc3oc(C)c(C(C)=O)c3c2)cc1`, which Potency is on record?
A: The Potency was 3.97 µM (active).

Q: With `Clc1ccc2nc(-c3ccccc3)nc(C(Cl)Cl)c2c1` as the molecule, how does the Potency read?
A: The Potency was 3.97 µM (active).

Q: For `Cc1ccc(Nc2nc(N3CCOCC3)nc(N3CCOCC3)n2)cc1Cl`, which “activity change, negative = viability loss” value is on record?
A: The value was -4.13%.

Q: For `COc1ccc(NC(=O)C2CCC(CNc3c(N4CCCCC4)c(=O)c3=O)CC2)c(OC)c1` (stereo unspecified), which “activity change, negative = viability loss” value is on record?
A: The value was -3.43%.

Q: Which Potency does the source give for `Cc1ccc(C)c(S(=O)(=O)N2CCN(c3ncnc4sccc34)CC2)c1` here?
A: The Potency was 2.5 µM (active).
